The panel holds about 83,000 compounds, 20% with a hit somewhere; the sample as a whole holds those more often.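 Testing used 96-well plates and a 48-hour single-concentration exposure. Example: -40 means 40% of the starting cells died.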 Unmarked numbers belong to inactive results. Active and inactive are the calls of the source. How the source made its calls: active means growth percent below 10; inactive means the rest.

The results in this text go back to PubChem BioAssay (NCI).

Test systems include NCI-H23 lung; NCI-H322M lung; HOP-62 NSCLC; NCI-H460 lung; HOP-92 NSCLC; NCI-H522 lung; A549/ATCC NSCLC; 786-0 renal; COLO 205 colon; DU-145 prostate; K-562 leukemia; MALME-3M melanoma; MDA-MB-231 breast; RXF 393 renal; SF-268 CNS; SF-295 CNS; SF-539 CNS; UACC-257 melanoma; M14 melanoma.
Test in all cases: NCI-60 one-dose screen, 48 h (100 = growth as untreated, 0 = no growth, -100 = all killed)
Holding throughout (conditions): 10 µM unless noted

For the molecule `N#Cc1c(NC(=O)c2cccs2)[n+]([O-])c2cc(C(F)(F)F)ccc2[n+]1[O-]`, the growth with NCI-H23 lung is 95.2%; in the test on NCI-H322M lung, 93.7%; in the test with HOP-62 NSCLC it was 112%; with NCI-H460 lung it was 109%; in the test with HOP-92 NSCLC, 33.2%; in the test on NCI-H522 lung, 77.4%. The growth with A549/ATCC NSCLC was 96.1%; with 786-0 renal it was 114%; in the test on COLO 205 colon it was 109%; with DU-145 prostate it was 114%; in the test on K-562 leukemia it was 87.7%; in the test with MALME-3M melanoma, 132%. The growth is 96.8% in the test with MDA-MB-231 breast; 109% in the test with RXF 393 renal; 105% in the test with SF-268 CNS; 97.9% in the test on SF-295 CNS; 101% with SF-539 CNS; 91.4% with UACC-257 melanoma. In addition, the growth in the test with M14 melanoma is 116%.
Turning to `COc1ccc2oc(=O)cc(-c3nc4ccc(N)cc4[nH]3)c2c1`, the growth in the test on NCI-H23 lung was 84%; with NCI-H322M lung it was 86.2%; with HOP-62 NSCLC, 70.8%; in the test with NCI-H460 lung it was 102%; with HOP-92 NSCLC, 80.2%; with NCI-H522 lung, 64.1%. For the same molecule, the growth in the test on A549/ATCC NSCLC is 90%; with 786-0 renal, 96.8%; in the test with COLO 205 colon, 84.9%; in the test on DU-145 prostate, 97.5%; with K-562 leukemia it was 119%; in the test with MALME-3M melanoma it was 121%. For the same molecule, the growth with MDA-MB-231 breast is 74.2%; with RXF 393 renal, 95.1%; with SF-268 CNS it was 87.5%; with SF-295 CNS it was 90.2%; with SF-539 CNS, 82.3%; in the test with UACC-257 melanoma, 132%. For the same molecule, the growth with M14 melanoma is 114%.
As to `CCOCc1nc2ccccc2c(=O)[nH]1`, the growth in the test with NCI-H23 lung is 94.7%; in the test with NCI-H322M lung, 100%; in the test with HOP-62 NSCLC, 102%; in the test on HOP-92 NSCLC, 102%; in the test on NCI-H522 lung, 91.3%; in the test on A549/ATCC NSCLC, 100%. Besides, the growth in the test on 786-0 renal is 103%; with COLO 205 colon, 108%; in the test on DU-145 prostate it was 107%; with K-562 leukemia, 119%; with MALME-3M melanoma, 89.6%; in the test with MDA-MB-231 breast, 103%. For the same molecule, the growth is 117% with RXF 393 renal; 101% with SF-268 CNS; 99.6% in the test on SF-295 CNS; 102% in the test on SF-539 CNS; 108% in the test on UACC-257 melanoma; 96.2% in the test with M14 melanoma.
Turning to `CN1C(=O)c2cc(Cl)nc3c(NC(=O)c4cccc(Cl)c4)c(Cl)c(NC(=O)c4cccc(Cl)c4)c1c23`, the growth in the test on NCI-H23 lung is 18.7%; in the test with NCI-H322M lung, 28.3%; in the test with HOP-62 NSCLC, 17.4%; in the test on NCI-H460 lung, 2.82% (active); with HOP-92 NSCLC, -38.4% (active); with NCI-H522 lung it was -54.6% (active). Further, the growth in the test with A549/ATCC NSCLC was 83.8%; in the test on 786-0 renal it was 41.6%; in the test with COLO 205 colon, 1.5% (active); in the test with DU-145 prostate, 4.2% (active); in the test with K-562 leukemia, -43.3% (active); with MALME-3M melanoma it was -56.1% (active). Moreover, the growth with MDA-MB-231 breast is -40.2% (active); in the test on RXF 393 renal, -88.9% (active); in the test on SF-268 CNS, 3.08% (active); in the test with SF-295 CNS, 88.1%; in the test on SF-539 CNS, 9.56% (active); in the test with UACC-257 melanoma it was -49.3% (active). Also, the growth in the test on M14 melanoma is -21.1% (active).
Turning to `COC(=O)/C=C1\SC(=Nc2ccc(F)cc2)N(CCc2c[nH]c3ccccc23)C1=O`, the growth in the test on NCI-H23 lung was 85.3%; in the test with HOP-62 NSCLC it was 104%; with NCI-H460 lung it was 104%; with HOP-92 NSCLC, 106%; in the test on NCI-H522 lung, 68.3%; in the test on A549/ATCC NSCLC, 79%. Moreover, the growth was 104% in the test with 786-0 renal; 126% in the test on COLO 205 colon; 102% in the test on DU-145 prostate; 88% with K-562 leukemia; 99.9% in the test with MALME-3M melanoma; 96.9% in the test with MDA-MB-231 breast. Besides, the growth was 110% with RXF 393 renal; 104% in the test on SF-268 CNS; 97.7% with SF-295 CNS; 109% in the test on SF-539 CNS; 72.4% in the test on UACC-257 melanoma; 102% in the test with M14 melanoma.
Consider `CN(CCC#N)C(=O)Nc1ccccc1`, for which the growth is 101% with NCI-H23 lung; 107% in the test on NCI-H322M lung; 98.8% in the test with HOP-62 NSCLC; 112% in the test with NCI-H460 lung; 114% with HOP-92 NSCLC; 79.8% with NCI-H522 lung. Moreover, the growth was 101% in the test on A549/ATCC NSCLC; 101% with 786-0 renal; 112% with COLO 205 colon; 115% in the test on DU-145 prostate; 96.2% in the test on K-562 leukemia; 100% with MALME-3M melanoma. Also, the growth is 116% in the test on MDA-MB-231 breast; 114% in the test on RXF 393 renal; 106% in the test on SF-268 CNS; 109% in the test on SF-295 CNS; 105% in the test with SF-539 CNS; 94.1% in the test with UACC-257 melanoma. In addition, the growth in the test with M14 melanoma was 109%.
For `O=C(O)c1cn(C2CC2)c2cc(N3CCN(Cc4nnc(Nc5ccccc5)o4)CC3)c(F)cc2c1=O`, the growth in the test with NCI-H23 lung is 105%; in the test with NCI-H322M lung it was 93.5%; in the test on HOP-62 NSCLC it was 99.8%; with NCI-H460 lung, 104%; with HOP-92 NSCLC it was 104%; in the test on NCI-H522 lung, 92.7%. The growth in the test on A549/ATCC NSCLC was 98.3%; in the test with 786-0 renal, 94.9%; in the test with COLO 205 colon, 104%; with DU-145 prostate, 103%; with K-562 leukemia it was 84.4%; in the test on MALME-3M melanoma it was 89.1%. The growth was 109% in the test on MDA-MB-231 breast; 118% in the test on RXF 393 renal; 90.2% with SF-268 CNS; 102% in the test with SF-295 CNS; 99.4% in the test on SF-539 CNS; 106% in the test with UACC-257 melanoma. For the same molecule, in the test on M14 melanoma, the growth is 95.7%.
`CC(=O)OCC1OC(OC2C(COC(C)=O)OC(OCCC[S-])C(OC(C)=O)C2OC(C)=O)C(OC(C)=O)C(OC(C)=O)C1OC(C)=O.[Au+].c1ccc(CN2[CH-]N(Cc3ccccc3)C(c3ccccc3)=C2c2ccccc2)cc1` (stereo not given): the growth in the test on NCI-H23 lung is 12.1%; with NCI-H322M lung, 52%; in the test with HOP-62 NSCLC, 31.8%; in the test on NCI-H460 lung it was 15%; with HOP-92 NSCLC it was -11.4% (active); with NCI-H522 lung it was -30.8% (active). Further, the growth was 23.2% in the test with A549/ATCC NSCLC; 9.05% (active) in the test with 786-0 renal; -37.4% (active) in the test on COLO 205 colon; 26.1% in the test with DU-145 prostate; 4.75% (active) in the test on K-562 leukemia; -8.9% (active) with MALME-3M melanoma. Also, the growth in the test on MDA-MB-231 breast was -34.7% (active); in the test on RXF 393 renal, 25.7%; in the test on SF-268 CNS it was 40.1%; in the test on SF-295 CNS it was 7.32% (active); in the test on SF-539 CNS it was 35.6%; in the test on UACC-257 melanoma it was 12.5%. For the same molecule, the growth with M14 melanoma was 25%.
